# High-throughput results deposited in PubChem BioAssay by National Center for Advancing Translational Sciences (NCATS).
# HepG2 tox-1 – kills HepG2 cells in TGF-b inhibitor counter-screen. HepG2 CAGA-GFP viability, ATP luminescence, 18 h. Potency, µM (highest dose often 46.1 µM), usual class: cytotoxic. actives 0.76% (n = 410,000). AID 588856
#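 HepG2 CAGA-GFP cells (1000/well, DMEM with 1% FBS) received compound, then TGF-beta at 500 pg/mL final, and were incubated 18 hours at 37 degrees C. Viability was read by CellTiter-Glo luminescence. Media-only wells were set as complete cell-killing and DMSO as no toxicity.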
# HT1080 IDH1KD tx – kills HT-1080 cells with IDH1 knockdown | HT-1080 IDH1 knockdown viability, ATP luminescence, 48 h | Potency, µM (titrated, usually from 46.1 µM), hits mostly cytotoxic | actives 2% (n = 360,000)
#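 In this qHTS, HT-1080 cells depleted of IDH1 are exposed for 48 h at 37 °C to compound titrations. Toxicity is scored from CellTiter-Glo luminescence, with DMSO as full viability and medium alone as none.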
# S2 tox – reduces viability in counter-screen for ATXN expression inhibitors | S2 cells (HEK-293 line with an ATXN2-luciferase reporter) viability, CellTiter-Fluor protease fluorescence, 24 h | Potency, µM (doses to about 56.7 µM), hits mostly cytotoxic | actives 0.49% (n = 400,000) | AID 651635; further: nearly all actives have a fitted effect of over 40% in size
# HT1080NT lethal – kills 2HG-producing HT-1080-NT fibrosarcoma cells | AID 686970 | actives 1.6% (n = 360,000) | HT-1080-NT fibrosarcoma viability, CellTiter-Glo ATP luminescence, 48 h | Potency, µM (top dose mostly 46.1 µM), actives largely listed as cytotoxic;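 further: NT is the 2HG producing partner of a matched IDH1 knockdown line; nearly all actives have a fitted effect of over 55% in size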
#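 Viability by CellTiter-Glo luminescence after 48 h compound exposure at 37C of HT-1080-NT cells (750/well, RPMI, 5% FBS). % activity scaled between DMSO wells and medium-only wells, then curve-fitted and categorized by curve class.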
# TGFb inhibitor – blocks TGF-b signaling; actives 1.2% (n = 410,000); AID 588855; Potency, µM (series often up to 46.1 µM), most hits filed as inhibitors; HepG2 CAGA-GFP TGF-b/SMAD3 reporter, GFP fluorescence, 18 h; TGF-beta stimulated, 500 pg/mL final; further: nearly all actives have a fitted effect of over 65% in size
#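 HEPG2 CAGA-GFP reporter cells (1000/well, DMEM with 1% FBS) received compounds, then recombinant TGF-beta at 500 pg/mL final for 18 hours at 37 degrees C. Per-cell GFP summed per well was normalised to unstimulated and stimulated DMSO controls before curve fitting.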
# ATXN2 expr inh – inhibitors of ATXN2 expression | actives 0.72% (n = 360,000) | HEK-293 ATXN2-luciferase reporter, luminescence, 24 h | Potency, µM (highest dose often 57 µM), actives largely listed as inhibitors | AID 1745845; further: nearly all actives have a fitted effect of over 55% in size
#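 ATXN2-luciferase reporter cells (luciferase flanked by upstream and downstream ATXN2 gene portions) were treated 24 h at 37 °C with compounds at up to 57 uM. SteadyGlo luminescence gave expression; GF-AFC fluorescence gave viability.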
# TGFb confirm – confirmation of TGF-b signaling inhibitors in HepG2 reporter cells. AID 720534. HepG2 CAGA-GFP TGF-b reporter, GFP fluorescence, 18 h; cells stimulated with TGF-beta, 500 pg/mL. actives 63% (n = 1,600). shares compounds with TGFb inhibitor. Potency, µM (series often up to 46.1 µM), hits mostly inhibitors; further: nearly all actives have a fitted effect of over 65% in size
# HepG2 tox-2 – counter-screen for TGF-b inhibitors: cytotoxicity in HepG2 cells. shares compounds with TGFb inhibitor. Potency, µM (top dose mostly 46.1 µM), usual class: inhibitors. HepG2 CAGA-GFP viability, ATP luminescence, 18 h; cells stimulated with TGF-beta, 500 pg/mL. actives 27% (n = 1,600); further: nearly all actives have a fitted effect of over 70% in size
# TGFb CCL64 inh – orthogonal confirmation of TGF-b inhibitors in CCL64 cells. Potency, µM (titrated, usually from 46.1 µM), usual class: inhibitors. actives 41% (n = 1,600). shares compounds with TGFb inhibitor. AID 720536. CCL64 CAGA-GFP reporter, TGF-b stimulated, GFP fluorescence, 18 h; further: nearly all actives have a fitted effect of over 65% in size
# COP TGFb inh – TGF-b inhibition validated with COP promoter | shares compounds with TGFb inhibitor | HepG2 COP-GFP TGF-b reporter, GFP fluorescence, 18 h; cells stimulated by added recombinant TGF-beta | Potency, µM (highest dose often 46.1 µM), usual class: inhibitors | actives 3% (n = 1,600) | AID 720537; further: nearly all actives have a fitted effect of over 70% in size
# A number is an active result; 0 = inactive; ? = inconclusive; - = not tested or not shown; ! = a repeat was not active. This is a sample that favours compounds with a hit; in the whole collection about 3.9% have one here. The call rests on the fitted dose curve; in most records, active means well fitted curve in the direction sought with a large enough effect; inconclusive means small, poorly fitted or top-dose-only effect, or another doubt; inactive means no such curve, though single readings can be large; an effect the other way counts as inactive or inconclusive.
SMILES,HepG2 tox-1,HT1080 IDH1KD tx,S2 tox,HT1080NT lethal,TGFb inhibitor,ATXN2 expr inh,TGFb confirm,HepG2 tox-2,TGFb CCL64 inh,COP TGFb inh
C[C@@H](N)C(=O)c1ccccc1,-,-,0,-,-,-,-,-,-,-
CC[N+]1(CC)CCC(OC(=O)C(O)(c2ccccc2)c2ccccc2)C1 (configuration not stated),-,-,0,-,-,0,-,-,-,-
CC(/C=C(\C)Nc1ccccc1)=Nc1ccccc1,0,0,0,0,0,0,-,-,-,-
COc1ccc(-c2coc3c(C(=O)Nc4cc(OC)c(OC)c(OC)c4)cccc23)c(C)c1,0,?,?,?,0,?,-,-,-,-
O=[N+]([O-])c1c(Cl)c(Cl)c(Cl)c(Cl)c1Cl,0,-,0,-,0,0,-,-,-,-
COc1cc2c(cc1OC)C(C(=O)N1CCC3(CC1)OCCO3)C(c1ccccc1F)N(C)C2=O (configuration not stated),0,0,0,0,0,0,-,-,-,-
CC(=O)OC[C@]12CCC(C)=C[C@H]1O[C@@H]1[C@H](O)[C@@H](OC(C)=O)[C@@]2(C)[C@]12CO2,0,0.21µM,0,?,0,0,0.037µM,0.15µM,0.037µM,0
C[C@@H]1CN([C@@H](C)CO)C(=O)CCCn2nncc2CO[C@H]1CN(C)C(=O)Nc1ccc(N2CCCCC2)cc1,0,0,0,0,0,0,-,-,-,-
CC(C)c1ccc(N2C(=O)NC(=O)/C(=C\C=C\c3ccco3)C2=O)cc1,0,5.8µM,28µM,4.1µM,10µM,?,4.1µM,7.3µM,5.8µM,0
COc1ccc(S(=O)(=O)N2c3ccc(F)cc3CCC2C)cc1 (configuration not stated),0,3.7µM,?,1.8µM,6.3µM,-,4.1µM,0,5.8µM,0
COc1ccccc1-c1nn2c(=O)cc(CN3CCN(C(=O)Nc4ccc(C)cc4Cl)CC3)nc2s1,0,-,?,-,0,0,-,-,-,-
C[C@H]1CCC/C=C/[C@@H]2C[C@H](O)C[C@H]2[C@H](O)/C=C/C(=O)O1,0,0.0065µM,0,0.41µM,0.13µM!,?,0.12µM,?,?,0
CC1=CC2OC3CC4OC(=O)C=CC=CC(=O)OCCC(C)C(O)C(=O)OCC2(CC1O)C4(C)C31CO1 (configuration not stated),0,-,?,0.21µM,0,?,0.012µM,-,0.0046µM,0
Cc1[nH]nc2ccc(-c3cncc(OC[C@@H](N)Cc4c[nH]c5ccccc45)c3)cc12,0,10µM,-,18µM,1µM,2.2µM,1.6µM,1.3µM,0,0
CCCc1nc2ccc(Br)cc2c(=O)n1-c1ccc([N+](=O)[O-])c(C(F)(F)F)c1,0,?,0,?,7.1µM,0,?,0,?,0
Nc1ncnc2c1ccn2[C@@H]1O[C@H](CO)[C@@H](O)[C@H]1O,1µM,0.82µM,3.2µM,0.65µM,0.45µM,1.1µM,0.58µM,0.92µM,0.82µM,0
CC(=NCCc1c[nH]c2ccccc12)c1c(O)n(Cc2ccccc2)c(=O)[nH]c1=O,0,?,0,0,11µM,?,21µM,0,?,0
CC1=C(N2CC2)C(=O)C(CO)=C(N2CC2)C1=O,0,0.0058µM,2.7µM,?,0.32µM,0.12µM,0.1µM,0.21µM,0,0
CCC1(OC(=O)CN)C(=O)OCc2c1cc1n(c2=O)Cc2cc3ccccc3nc2-1 (configuration not stated),0,0.73µM,-,1µM,2.2µM,0.0095µM,1.2µM,0.58µM,2.3µM,0
CCOC(=O)[C@]12Cc3cc(OC)ccc3[C@H]1N(Cc1ccccc1)C(=O)c1ccccc12,0,0,?,0,?,?,-,-,-,-
NC(=Nc1ccccc1)Nc1ccccc1,0,0,?,0,8.9µM,0,9.2µM,?,?,0
NC(=S)c1cn(C2OC(CO)C(O)C2O)c2ncnc(N)c12 (configuration not stated),0,1.3µM,?,?,0.32µM,-,0.26µM,0.16µM,0.46µM,0
O=Cc1cn(Cc2ccccc2F)c2ccccc12,0,0,0,0,0.89µM,?,0.46µM,1µM,0,0
CCN(CC)C(=O)[C@@H]1C=C2c3cccc4[nH]cc(c34)C[C@H]2N(C)C1,-,-,?,-,-,0,-,-,-,-
COc1ccc(-c2nn(-c3ccccc3)cc2C(=O)N2c3ccc(C)cc3C3CN(C)CCC32)cc1 (configuration not stated),0,23µM,0,-,10µM,0,0,0,?,0
SMILES,HepG2 tox-1,HT1080 IDH1KD tx,S2 tox,HT1080NT lethal,TGFb inhibitor,ATXN2 expr inh,TGFb confirm,HepG2 tox-2,TGFb CCL64 inh,COP TGFb inh
Cc1[nH]c2ccc(OC(F)(F)F)cc2c1CCNCc1ccc(Cl)cc1,11µM,15µM,?,?,10µM,20µM,?,?,?,?
Cc1cc(C(C#N)c2ccc(Cl)cc2)c(Cl)cc1NC(=O)c1cc(I)cc(I)c1O (configuration not stated),0,?,?,?,?,?,-,-,-,-
CCN1CCN(CC(=O)c2c(C)n(Cc3ccccc3)c3ccc(OC)cc23)CC1,0,0,0,0,0,0,-,-,-,-
CCOC(=O)c1c(C)n(Cc2ccccc2)c2ccc(OCC(O)Cn3nc(C)cc3C)cc12 (configuration not stated),0,?,?,?,14µM,0,21µM,?,15µM,0
c1ccc2c(CN3CCCCCCC3)c[nH]c2c1,0,?,?,0,?,0,21µM,23µM,8.2µM,0
CCCCn1c(N)c(C(=O)NCc2cccs2)c2nc3ccccc3nc21,0,?,0,?,10µM,0,?,0,?,0
O=C(CCCOc1ccc(Cl)cc1Cl)Nc1cc(S(=O)(=O)N2CCOCC2)ccc1N1CCOCC1,0,0,?,0,?,0,-,-,-,-
Cc1ccc2c(c1)C1CN(C)CCC1N2C(=O)c1ccco1 (configuration not stated),0,?,0,0,0,0,-,-,-,-
CCCCCn1c(N)c(C(=O)NCc2cccs2)c2nc3ccccc3nc21,0,?,0,?,0,0,-,-,-,-
